Vif-APOBEC3F blk: inhibitors of Vif-A3F interaction; hit rate 0.2% among 390,000; HeLa A3F-eYFP + Vif (tagged APOBEC3F with the HIV-1 protein that degrades it), YFP fluorescence increase; Potency, µM (highest dose often 46.1 µM), inactives show at the top dose activity, negative = active; note: potency is the fitted concentration of half-maximal effect; % of control where 0% means no effect; nearly all actives have a fitted effect of over 65% in size
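HeLa cells stably expressing Vif plus C-terminally eYFP-tagged A3F were seeded, incubated overnight at 37 deg C, dosed with compound, incubated overnight again at 37 deg C. Yellow fluorescence (Ex 488/Em 500-530) reported blocked Vif-mediated A3F-eYFP degradation.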
MCF10A rerep: induces DNA re-replication in MCF 10a normal breast cells | MCF 10A DNA re-replication, Hoechst nuclear intensity, 48 h | Potency, µM (top dose mostly 46.1 µM), for the others: at the highest dose activity, positive = re-replication, most hits filed as activators | hit rate 2.9% among 350,000; note: potency is the fitted concentration of half-maximal effect; % of control where 0% means no effect; nearly all actives have a fitted effect of over 50% in size
SW480 rerep: induces DNA re-replication in SW480 colon adenocarcinoma cells. SW480 DNA re-replication, Hoechst DNA content imaging, 48 h. Potency, µM (series often up to 46.1 µM), for the others: top-dose re-replication activation, hits mostly activators. hit rate 1.8% among 340,000; note: potency is the fitted concentration of half-maximal effect; % of control where 0% means no effect; nearly all actives have a fitted effect of over 55% in size
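SW480 cells exposed to compounds for 48 hr at 37 C, 5% CO2, then Hoechst-stained 40 min. Nuclear DNA content imaged by fluorescence scanning (405 nm excitation, 500-530 nm emission); re-replication scored as increased high-intensity nuclei.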
Vif-A3G inh: Vif-A3G binding inhibition; Potency, µM (series often up to 46.1 µM), for inactives: at the highest dose activity, negative = active, actives largely listed as inhibitors; HeLa A3G-eYFP + Vif (tagged APOBEC3G with the HIV-1 protein that degrades it), YFP fluorescence, overnight; AID 602310; Q9HC16; hit rate 0.076% among 410,000; note: potency is the fitted concentration of half-maximal effect; % is set by controls: 0 for no effect and ±100 for the full control effect; nearly all actives have a fitted effect of over 60% in size
Target sequence (Q9HC16 whole entry, looked up): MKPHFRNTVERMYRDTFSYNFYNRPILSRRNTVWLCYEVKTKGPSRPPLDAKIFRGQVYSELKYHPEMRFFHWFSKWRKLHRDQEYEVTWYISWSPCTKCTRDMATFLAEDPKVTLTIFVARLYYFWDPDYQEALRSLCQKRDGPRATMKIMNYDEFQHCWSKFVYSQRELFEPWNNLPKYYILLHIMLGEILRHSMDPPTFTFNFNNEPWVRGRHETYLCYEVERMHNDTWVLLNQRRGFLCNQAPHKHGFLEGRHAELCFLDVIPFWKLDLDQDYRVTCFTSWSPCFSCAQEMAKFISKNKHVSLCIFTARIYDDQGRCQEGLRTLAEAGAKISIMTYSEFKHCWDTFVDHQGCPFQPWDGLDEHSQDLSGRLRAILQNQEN
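Read-out is eYFP fluorescence (Ex 488/Em 500-530) from Vif-expressing HeLa A3G-eYFP cells; more signal means A3G escaped Vif-mediated degradation. Cells plated overnight, compound pinned in, incubated overnight at 37 deg C.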
Giardia kill: kills Giardia lamblia | Giardia lamblia trophozoite viability | activity change, % at 7.66 µM, hits read low | hit rate 0.15% among 340,000; in the data active = activity change below about -80%; inconclusive = between about -30% and that limit;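 note: parasites exposed to compound for two days anaerobically before the ATP read; % is set by controls: 0 for no effect and ±100 for the full control effect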
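Viability, read as ATP luminescence: trophozoites at 100 cells/well, compound added, 48 hrs anaerobic at 37 deg C, then 15-30 min room-temperature development before reading.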
IL1B secr inh: inhibitors of inflammasome signaling (IL-1 beta secretion). THP-1 LPS/ATP IL-1B secretion, AlphaLISA, 16 h; stronger effect = lower value. AID 743279. activity change, % at 57.5 µM. hit rate 4.7% among 360,000; in the data active = activity change below about -50%; inconclusive = mostly about -30% to -49%; note: % is set by controls: 0 for no effect and ±100 for the full control effect
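Secreted IL-1B measured by AlphaLISA bead assay after 16 h compound exposure of THP-1 cells; compounds (final up to 57.5 uM) added 1 h before LPS (250 ng/mL) and ATP (1.25 mM) stimulation; lower signal means less secretion.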
* marks the source's active call; other numbers are inactive results; ! = repeats disagree; [ ] = dose if it differs, or a comment. Rows were chosen to be rich in hits. Some 6.9% of all compounds tested hit in one or more screens of this group. Unless noted, calls come from the whole dose curve; as a rule, active = well fitted curve in the direction sought with a large enough effect; inconclusive = small, poorly fitted or top-dose-only effect, or another doubt; inactive = no such curve, though single readings can be large; an effect the other way counts as inactive or inconclusive.

`CCOC(=O)NC(O)C(Cl)(Cl)Cl` (configuration not stated) gave MCF10A rerep -2% and SW480 rerep 3%.
Screening CC/C=C/CC(=O)N[C@@H](c1ccccc1)[C@@H](O)C(=O)O[C@H]1C[C@@]2(O)[C@@H](OC(=O)c3ccccc3)C3[C@](C)(C(=O)[C@H](OC(C)=O)C(=C1C)C2(C)C)[C@@H](O)C[C@H]1OC[C@@]31OC(C)=O (some centres not stated) returned Vif-APOBEC3F blk -1%, MCF10A rerep inconclusive, SW480 rerep inconclusive, Vif-A3G inh -36%, Giardia kill 1 and IL1B secr inh 15.
Screening C/C=C/C(=O)OCC(=O)Nc1ccc(OC)c(Cl)c1 returned Vif-APOBEC3F blk -3%, MCF10A rerep inconclusive, SW480 rerep -1%, Vif-A3G inh -8%, Giardia kill -14 and IL1B secr inh -2.
Screening CN(C)c1ccc(-[n+]2c(-c3ccccc3)cc(-c3ccccc3)cc2-c2ccccc2)cc1 returned Vif-APOBEC3F blk -6%, MCF10A rerep inconclusive, SW480 rerep inconclusive, Vif-A3G inh -5%, Giardia kill 0 and IL1B secr inh -92*.
Screening CC1(C)CC(=O)C2=C(C1)OC(N)=C([N+](=O)[O-])C2c1ccc(C#N)s1 (configuration not stated) returned Vif-APOBEC3F blk inconclusive, MCF10A rerep -1%, SW480 rerep inconclusive, Vif-A3G inh -5%, Giardia kill 1 and IL1B secr inh inconclusive.
For COc1ccc(F)cc1CN1CCN(C(=O)CCC(=O)Nc2nnc(CC(C)C)s2)CC1 the results were Vif-APOBEC3F blk 5%, MCF10A rerep 18µM*, SW480 rerep inconclusive, Vif-A3G inh 4%, Giardia kill 2 and IL1B secr inh 22.
Screening [O]=[Cd] returned MCF10A rerep -1% and SW480 rerep -8%.
For CC(C)n1c(=O)c(C=Nc2cccc([N+](=O)[O-])c2)c(O)n(CCc2ccccc2)c1=O the results were Vif-APOBEC3F blk inconclusive, MCF10A rerep 23µM*, SW480 rerep -3%, Vif-A3G inh inconclusive, Giardia kill 0 and IL1B secr inh -6.
For CCCOP(=O)(OCCC)C(Nc1ccc(C(C)C)cc1)c1ccc([N+](=O)[O-])cc1 (configuration not stated) the results were Vif-APOBEC3F blk -1%, MCF10A rerep inconclusive, SW480 rerep 21µM*, Vif-A3G inh 1%, Giardia kill 5 and IL1B secr inh inconclusive.
For Cc1cccc(-n2c(O)c(/C=C3/C(c4ccccc4)=Nc4ccccc43)c(=O)[nH]c2=O)c1 the results were Vif-APOBEC3F blk inconclusive, MCF10A rerep 3.7µM*, SW480 rerep 3.7µM*, Vif-A3G inh -17%, Giardia kill 10 and IL1B secr inh 74.
For CC(C)C(=O)c1cn(Cc2ccc(C#N)cc2)c2ccccc12 the results were Vif-APOBEC3F blk -18%, MCF10A rerep 23%, SW480 rerep 15%, Vif-A3G inh 0%, Giardia kill 0 and IL1B secr inh -10.
For CCOC(=O)C1(c2ccccc2)CCN(CC(=O)Nc2cccc3ccccc23)CC1 the results were Vif-APOBEC3F blk -1%, MCF10A rerep inconclusive, SW480 rerep 21µM*, Vif-A3G inh -7%, Giardia kill 6 and IL1B secr inh -16.
O=Cc1cn(Cc2ccc([N+](=O)[O-])cc2)c2ccccc12 was read as Vif-APOBEC3F blk -5%, MCF10A rerep 18µM*, SW480 rerep inconclusive, Vif-A3G inh -11%, Giardia kill -21 and IL1B secr inh 0.
Screening Cc1ccc(-n2c(O)c(/C=C3/C(c4ccccc4)=Nc4ccccc43)c(=O)[nH]c2=O)cc1 returned Vif-APOBEC3F blk 2%, MCF10A rerep 5.2µM*, SW480 rerep 3.7µM*, Vif-A3G inh inconclusive, Giardia kill 14 and IL1B secr inh -58*.
COc1cc2c3cc1Oc1c(OC)c(OC)cc4c1[C@H](Cc1ccc(cc1)Oc1cc(ccc1O)C[C@H]3N(C)CC2)N(C)CC4 was read as Vif-APOBEC3F blk 0%, MCF10A rerep 45%, SW480 rerep 16%, Vif-A3G inh 12%, Giardia kill 13 and IL1B secr inh -2.
Screening C[C@H]1CN(C2CCC(C#N)(c3ccc(F)cc3)CC2)CC[C@@]1(C(=O)O)c1ccccc1 (some centres not stated) returned MCF10A rerep -1%[20.6 µM] and SW480 rerep -11%[20.6 µM].
For Cc1ccc(NP(=O)(Oc2ccccc2)Oc2ccccc2)cc1 the results were Vif-APOBEC3F blk -18%, MCF10A rerep 0%, SW480 rerep 9%[1.84 µM], Vif-A3G inh -10%, Giardia kill 66 and IL1B secr inh -7.
For O=c1ccc2cc(O[C@@H]3O[C@@H](CO)[C@H](O)[C@@H](O)[C@@H]3O)c(O)cc2o1 the results were Vif-APOBEC3F blk 2%, MCF10A rerep 18µM*, SW480 rerep inconclusive, Vif-A3G inh -1%, Giardia kill -1 and IL1B secr inh 47.
For CCOc1ccccc1N=C1SCCCN1C the results were Vif-APOBEC3F blk 1%, MCF10A rerep 13%, SW480 rerep -3%, Vif-A3G inh 2%, Giardia kill -5 and IL1B secr inh -1.
`O=C(Cc1ccc(N(CCCl)CCCl)cc1)NC(Cc1ccc(Cl)cc1)C(=O)O` (configuration not stated) gave Vif-APOBEC3F blk -20%, MCF10A rerep -6%, SW480 rerep 1%, Vif-A3G inh 1%, Giardia kill 4 and IL1B secr inh 0.
Screening COc1ccc(-n2c(O)c(/C=C3\C=Nc4ccc(Br)cc43)c(=O)[nH]c2=O)cc1 returned Vif-APOBEC3F blk inconclusive, MCF10A rerep inconclusive, SW480 rerep inconclusive, Vif-A3G inh 1%, Giardia kill 14 and IL1B secr inh 18.
For CN1[C@@H]2CC[C@H]1CC(OC1c3ccccc3CCc3ccccc31)C2 (some centres not stated) the results were Vif-APOBEC3F blk -6%, MCF10A rerep -2%, SW480 rerep 3.2µM*!, Vif-A3G inh -3%, Giardia kill -8 and IL1B secr inh inconclusive.
Screening C=C(C)[C@@H]1CC[C@]2(C(=O)O)CC[C@]3(C)C(CCC4[C@@]5(C)CC[C@H](O)C(C)(C)C5CC[C@]43C)C12 (some centres not stated) returned Vif-APOBEC3F blk 3%, MCF10A rerep inconclusive, SW480 rerep inconclusive, Vif-A3G inh inconclusive, Giardia kill 2 and IL1B secr inh 41.
`CC1=CC(=O)C2=C(C)C[C@H](O)[C@@H]3[C@H](OC(=O)[C@H]3C)[C@@H]12` gave Vif-APOBEC3F blk -1%, MCF10A rerep -1%, SW480 rerep 7%, Vif-A3G inh 2%, Giardia kill 3 and IL1B secr inh -79*.
Cn1ncnc2c(=O)n(C)c(=O)nc1-2 was read as Vif-APOBEC3F blk 1%, MCF10A rerep 18µM*, SW480 rerep 0%, Vif-A3G inh -29%, Giardia kill -88* and IL1B secr inh -108*.
CC(=O)OC12COC1CC(O)C1(C)C(=O)C(O)C3=C(C)C(O)CC(O)(C(OC(=O)c4ccccc4)C21)C3(C)C (configuration not stated) was read as Vif-APOBEC3F blk -8%, MCF10A rerep 0.82µM*, SW480 rerep 8.2µM*, Vif-A3G inh inconclusive, Giardia kill 7 and IL1B secr inh 34.
`Cc1ccc(C(=O)CN2CCOCC2)cc1` gave Vif-A3G inh -2%.
Screening CC[C@]1(c2cccc(O)c2)CCCCN(C)C1 returned MCF10A rerep -9%[20.6 µM] and SW480 rerep -2%[20.6 µM].
For CN(C)C(=O)Oc1ccc2c(c1)O/C(=C\c1ccc(Cl)cc1)C2=O the results were Vif-APOBEC3F blk 3%, MCF10A rerep 1%, SW480 rerep -21%, Vif-A3G inh 0%, Giardia kill 62 and IL1B secr inh -2.
`CCc1cccc(CC)c1N(COC)C(=O)CCl` gave Vif-APOBEC3F blk 9%, MCF10A rerep 2%, SW480 rerep 12%, Vif-A3G inh 2%, Giardia kill -3 and IL1B secr inh -19.
Screening CN(Cc1cccc(-c2ccncc2)c1)C(=O)Oc1ccc([N+](=O)[O-])cc1 returned IL1B secr inh -26.

Source: PubChem (National Center for Advancing Translational Sciences (NCATS))
